Results taken from PubChem BioAssay (EPA / NIEHS).
“And” between values parts separate entries of the source, which are not always exact repeats. Equal entries are not always repeated. Records with an inconclusive call do not appear. The source made the active and inactive calls. How the source made its calls, unless noted: active means hit-call score of the fitted dose curve at least 0.9, where 1 is the maximum; inconclusive means response in the unintended direction; inactive means score below 0.9.

Legend:
[1] = target: Cellular tumor antigen p53 (Homo sapiens) (UniProt P04637); assay: TOX21_p53_BLA_p5_ratio: Tox21 HCT-116 p53 Agonism Beta-lactamase Assay, Ratio, Phase 5 (AID 2283599)
Procedure, shortened: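 HCT-116 p53-bla cells (4000/well) plated 5 h, dosed with compound (217-fold DMSO dilution) for 16 h at 37 C; CCF4-AM substrate 2 h at room temperature. Activity is the 460/530 nm emission ratio (405 nm excitation), fitted in gain-of-signal direction versus DMSO.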

[2] = TOX21_p53_BLA_p5_viability: Viability Assessment in the Tox21 HCT-116 p53 Agonism Beta-lactamase Assay, Phase 5 (AID 2283600)
Procedure, shortened: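 ATP luminescence (CellTiter-Glo, 30 min, RT) served as the viability read-out, with loss of signal indicating cytotoxicity. Compounds in DMSO were pinned at a 217-fold dilution onto 4000 cells/well and incubated 16 h, 37C.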

[3] = target: Cellular tumor antigen p53 (Homo sapiens) (UniProt P04637); assay: TOX21_p53_BLA_p4_ratio: Tox21 HCT-116 p53 Agonism Beta-lactamase Assay, Ratio, Phase 4 (AID 2283601)
Procedure, shortened: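 HCT-116 p53 beta-lactamase reporter cells (4000/well) preincubated 5 h, then compound (217-fold dilution of DMSO stock) for 16 h at 37C. CCF4-AM substrate added 2 h at room temperature; 460/530 nm emission ratio fitted upward versus DMSO.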

[4] = Tanguay_ZF_120hpf_MORT_legacy: (Legacy) Oregon State University Tanguay Lab 120 Hour Post-fertilization zebrafish Assay for Mortality (AID 2283633)
Procedure, shortened: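 Brightfield scoring of embryo death (binary) at 24 and 120 hpf; static exposure 6–120 hpf, 28C, sealed and foil-covered. Pronase-dechorionated 5D wild-type larvae, single embryo per well. DMSO 0.64% v/v; trimethyltin chloride 5uM positive control.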

[5] = Tanguay_ZF_120hpf_YSE_legacy: (Legacy) Oregon State University Tanguay Lab 120 Hour Post-fertilization zebrafish Assay for Yolk Sac Edema (AID 2283634);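 on AC50: actives raise the incidence of yolk sac edema above the DMSO baseline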
Procedure, shortened: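 Binary brightfield scoring of yolk sac edema at 120 hpf; DMSO baseline, gain-of-signal fitting. Dechorionated 5D larvae, one per well, static exposure 6–120 hpf, 28C, 0.64% DMSO. Dead embryos not scored.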

[6] = Tanguay_ZF_120hpf_EYE_legacy: (Legacy) Oregon State University Tanguay Lab 120 Hour Post-fertilization zebrafish Assay for Eye Malformation (AID 2283636);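 further: binary presence or absence of eye malformation scored by brightfield in 120 hpf larvae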
Procedure, shortened: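 5D wild-type embryos, pronase-dechorionated at 4 hpf; static exposure 6–120 hpf, 28C, dark; DMSO 0.64% final; 5uM trimethyltin chloride positive control. Binary eye-defect scoring at 120 hpf; dead embryos not scored.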

[7] = Tanguay_ZF_120hpf_SNOU_legacy: (Legacy) Oregon State University Tanguay Lab 120 Hour Post-fertilization zebrafish Assay for Snout Malformation (AID 2283637)
Procedure, shortened: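 Binary brightfield scoring of snout malformation at 120 hpf. Dechorionated 5D wild-type embryos, one per well, static exposure from 6 hpf at 28C, sealed and dark; final DMSO 0.64% (vol/vol), DMSO as baseline; 5uM trimethyltin chloride positive control.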

[8] = Tanguay_ZF_120hpf_JAW_legacy: (Legacy) Oregon State University Tanguay Lab 120 Hour Post-fertilization zebrafish Assay for Jaw Malformation (AID 2283638)
Procedure, shortened: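 Binary jaw-malformation calls at 120 hpf by brightfield imaging; DMSO (0.64% v/v) = baseline. Embryos: 5D wild-type, pronase-dechorionated, one per well from 6 hpf, static exposure, 28C, sealed, dark.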

[9] = Tanguay_ZF_120hpf_OTIC_legacy: (Legacy) Oregon State University Tanguay Lab 120 Hour Post-fertilization zebrafish Assay for Otic Vesicle Malformation (AID 2283639)
Procedure, shortened: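 Binary scoring of otic vesicle defects at 120 hpf in zebrafish (Tropical 5D) held under static exposure at 28C, sealed and shaded, with final DMSO 0.64%. Embryos dying by 24 or 120 hpf excluded; fitted positively against DMSO.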

[10] = Tanguay_ZF_120hpf_PE_legacy: (Legacy) Oregon State University Tanguay Lab 120 Hour Post-fertilization zebrafish Assay for Pericardial Edema (AID 2283640);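 on AC50: potency for increased incidence of pericardial edema versus DMSO baseline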
Procedure, shortened: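 Static waterborne exposure, 5D wild-type embryos, 28C, to 120 hpf; final DMSO 0.64% (vol/vol). Binary PE call at 120 hpf by brightfield; fitted upward vs DMSO baseline. 5uM trimethyltin chloride as positive control.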

[11] = Tanguay_ZF_120hpf_BRAI_legacy: (Legacy) Oregon State University Tanguay Lab 120 Hour Post-fertilization zebrafish Assay for Brain Malformation (AID 2283641)
Procedure, shortened: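 Read-out: binary brain morphology call at 120 hpf (brightfield), fitted in gain-of-signal direction vs DMSO. Wild-type Tropical 5D embryos, static exposure, 28C, 0.64% DMSO final; 5uM trimethyltin chloride as positive control.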

[12] = Tanguay_ZF_120hpf_SOMI_legacy: (Legacy) Oregon State University Tanguay Lab 120 Hour Post-fertilization zebrafish Assay for Somite Malformation (AID 2283647)
Procedure, shortened: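 Binary brightfield scoring of somite defects at 120 hpf in 5D wild-type larvae; one dechorionated embryo per well, static exposure from 6 hpf, 28C, sealed and dark. Final DMSO 0.64%; trimethyltin chloride 5uM positive control.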

[13] = Tanguay_ZF_120hpf_PFIN_legacy: (Legacy) Oregon State University Tanguay Lab 120 Hour Post-fertilization zebrafish Assay for Pectoral Fin Malformation (AID 2283648);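 further: each larva judged yes or no for fin defect by brightfield with dead larvae skipped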
Procedure, shortened: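 Binary pectoral fin malformation call at 120 hpf by brightfield microscopy; 5D wild-type zebrafish, chorion removed at 4 hpf, one embryo per well from 6 hpf, static exposure at 28C; DMSO (0.64% final) as baseline.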

[14] = Tanguay_ZF_120hpf_CFIN_legacy: (Legacy) Oregon State University Tanguay Lab 120 Hour Post-fertilization zebrafish Assay for Caudal Fin Malformation (AID 2283649)
Procedure, shortened: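 Dechorionated 5D wild-type zebrafish, static exposure 6–120 hpf, 28C, sealed and dark, 0.64% v/v DMSO final. Binary fin-malformation call at 120 hpf, brightfield; gain of signal vs DMSO baseline.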

[15] = Tanguay_ZF_120hpf_PIG_legacy: (Legacy) Oregon State University Tanguay Lab 120 Hour Post-fertilization zebrafish Assay for Pigmentation Malformation (AID 2283650);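 further: dechorionated Tropical 5D zebrafish embryos exposed singly from 6 to 120 hpf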
Procedure, shortened: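 Brightfield scoring of pigmentation malformation at 120 hpf, recorded as binary present/absent per larva. Exposure: dechorionated 5D wild-type embryos, one per well, static from 6 hpf at 28C, final DMSO 0.64% (vol/vol). Dead embryos not scored.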

[16] = Tanguay_ZF_120hpf_SWIM_legacy: (Legacy) Oregon State University Tanguay Lab 120 Hour Post-fertilization zebrafish Assay for Swim Bladder Malformation (AID 2283654);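 further: swim bladder malformation in each larva scored yes or no under brightfield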
Procedure, shortened: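 Tropical 5D embryos dechorionated at 4 hpf; 1 embryo/well from 6 hpf; static, sealed, dark exposure at 28C until 120 hpf; final DMSO 0.64%; 5uM trimethyltin chloride positive control; swim bladder defect recorded yes/no; dead embryos not scored.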

[17] = Tanguay_ZF_120hpf_AXIS_legacy: (Legacy) Oregon State University Tanguay Lab 120 Hour Post-fertilization zebrafish Assay for Body Axis Malformation (AID 2283635)
Procedure, shortened: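 Embryos: 5D wild-type, pronase-dechorionated 4 hpf; static exposure 6–120 hpf, 28C, sealed, dark, 1 embryo/well, 0.64% DMSO. 120 hpf axis malformation scored present/absent; dead embryos excluded. Analysed as gain of signal vs DMSO.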

[18] = Tanguay_ZF_120hpf_CIRC_legacy: (Legacy) Oregon State University Tanguay Lab 120 Hour Post-fertilization zebrafish Assay for Circulatory Malformation (AID 2283651)
Procedure, shortened: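 Binary circulatory malformation call at 120 hpf by brightfield imaging of zebrafish larvae; chorion removed at 4 hpf, static exposure from 6 hpf in sealed dark plates at 28C, final DMSO 0.64%; non-mortality endpoints skipped if embryo died.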

[19] = read-out: kallikrein-3 (KLK3), KLK3 (gene 354); assay: LTEA_HepaRG_KLK3: Life Technologies and Expression Analysis (LTEA) Assay for kallikrein-3 (KLK3) using HepaRG (AID 2283652; active means hit-call score of the fitted dose curve at least 0.9, where 1 is the maximum; inactive means score below 0.9); details: mRNA level, 48 h; actives raise or lower the signal
Procedure, shortened: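 KLK3 transcript levels were measured by TaqMan qRT-PCR with normalisation to three housekeeping genes. HepaRG cultures received chemicals for 48 h at up to 100 uM (half-log, 8 points, 0.5% DMSO vehicle), fitted in both directions against DMSO.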

[20] = read-out: solute carrier (SLC22A6), SLC22A6 (gene 9356); assay: LTEA_HepaRG_SLC22A6: Life Technologies and Expression Analysis (LTEA) Assay for solute carrier (SLC22A6) using HepaRG (AID 2283653; active means hit-call score of the fitted dose curve at least 0.9, where 1 is the maximum; inactive means score below 0.9); details: mRNA level, 48 h; actives raise or lower the signal
Procedure, shortened: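 HepaRG, human liver line; 48 h chemical exposure; 8-pt half-log series from 100 uM in 0.5% DMSO, duplicate wells. Readout: TaqMan qRT-PCR of SLC22A6 mRNA, housekeeping-normalised; bidirectional curve fit vs DMSO baseline.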

Measured: AC50

Cellular tumor antigen p53 (Homo sapiens), sequence (P04637 whole entry, looked up): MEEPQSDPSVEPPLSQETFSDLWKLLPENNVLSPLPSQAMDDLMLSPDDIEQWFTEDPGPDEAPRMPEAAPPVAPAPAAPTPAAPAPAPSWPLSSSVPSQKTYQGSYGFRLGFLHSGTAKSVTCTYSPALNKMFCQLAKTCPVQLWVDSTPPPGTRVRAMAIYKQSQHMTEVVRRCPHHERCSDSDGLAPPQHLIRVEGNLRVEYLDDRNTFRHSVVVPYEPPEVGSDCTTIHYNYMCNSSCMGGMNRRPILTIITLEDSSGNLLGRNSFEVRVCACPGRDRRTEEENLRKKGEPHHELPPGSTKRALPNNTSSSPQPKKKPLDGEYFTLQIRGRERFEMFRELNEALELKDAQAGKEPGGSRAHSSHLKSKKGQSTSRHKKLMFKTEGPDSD

CCCCCCCC(=O)O
not listed: [17] | [18] | [19] | [20]
inactive: all other assays above

O=[N+]([O-])c1ccc(O)cc1
not listed: [8] | [18] | [19] | [20]
inactive: all other assays above

CCN(CC)CCNc1ccc(CNC=O)c2sc3ccc(OC)cc3c(=O)c12
active: [1] 29 µM | [3] 12.1 µM
not listed: [7] | [9] | [13] | [18] | [19] | [20]
inactive: all other assays above

CC(C)(C)c1cccc(C(C)(C)C)c1O
not listed: [13] | [14] | [17] | [19] | [20]
inactive: all other assays above

CN1CCN(c2ccccc2/C=C2\SCCN(c3ccc(Cl)c(Cl)c3)C2=O)CC1
active: [1] 86 µM | [2] 83.7 µM
not listed: [8] | [18] | [19] | [20]
inactive: all other assays above

CC#C[C@]1(O)CC[C@H]2[C@@H]3CCC4=CC(=O)CCC4=C3[C@@H](c3ccc(N(C)C)cc3)C[C@@]21C
active: [1] 72.6 µM and 22 µM | [3] 65.8 µM and 20.7 µM | [5] 73.3 µM | [10] 73.3 µM
inactive: [2] | [4] | [6] | [7] | [8] | [12] | [14] | [15] | [16]

O=C(OCCOCCOC(=O)c1ccccc1)c1ccccc1
not listed: [8] | [12] | [18]
inactive: all other assays above
